“And” between values parts separate entries of the source, which are not always exact repeats. Equal values may be shown once. Among all 320,000 compounds or so, about 22,000 (6.9%) were called active. Entries that show only a call come without a potency. Roughly 27% stayed inconclusive and do not appear here. Calls come from the whole dose curve; as a rule, active = well fitted inhibition curve with a large enough effect; inconclusive = small, poorly fitted or top-dose-only effect, or another doubt; inactive = no such curve, though single readings can be large or run the other way. The sample as a whole holds a higher share of actives than the screen did. The source holds several records for some structures; these can differ, active in one and inactive in another.

From PubChem BioAssay AID504834 (National Center for Advancing Translational Sciences (NCATS), 2011) come the findings set out here.
Potency is the fitted concentration of half-maximal effect.

The assay can be described thus: Primary qHTS for delayed death inhibitors of the malarial parasite plastid, 96 hour incubation. As to conditions: P. falciparum luciferase reporter growth; series mostly up to 28.7 µM. In short, it runs like this: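 Cell-based qHTS: luciferase-tagged P. falciparum in erythrocytes (2% hematocrit, 0.05% parasitemia final) incubated with compounds for 96 hours, 37 C, 5% CO2; luciferase detection reagent then added and luminescence measured.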
Background: qHTS replaces the single test concentration by a dilution series.
`CC(Oc1ccc(F)cc1)C(=O)N1CCN(c2ncccn2)CC1` (stereo unspecified): the Potency result is “inactive”.
The value for `COCCN(C(=O)CC1CCCCC1)c1c(N)n(CC(C)C)c(=O)[nH]c1=O` was “inactive”.
In the case of `CCC(=O)Nc1ccc(C(=O)Nc2cccc(OC)c2)cc1`, the Potency result was “inactive”.
The value for `CN(C)S(=O)(=O)c1cccc(C(=O)Nc2cccnc2)c1` was 3.29 µM (active); that for `CCN(CC)S(=O)(=O)c1cccc(C(=O)Nc2ccccc2)c1` was “inactive”; that for `CCOC(=O)c1cc(NC(=O)c2cccnc2)cc(C(=O)OCC)c1` was “inactive”.
For the molecule `O=C(Nc1cccnc1)c1cccc(S(=O)(=O)N2CCCC2)c1`, the Potency entry was “inactive”.
Consider `CCC(=O)Nc1cccc(NC(=O)c2cccnc2)c1`, for which the Potency is 13.1 µM (active).
As for `COc1ccc(C(=O)N2CCN(c3ncccn3)CC2)cc1S(=O)(=O)N1CCOCC1`, the Potency result was “inactive”.
To `CCn1ccnc1CN(C)C(=O)c1ccc2nc(Cc3ccc(OC)cc3)oc2c1` belongs “inactive”.
To `O=[N+]([O-])c1ccc2nc(-c3ccccn3)[nH]c2c1` belongs “inactive”.
To `CC(C)c1nnc(NC(=O)C2CC(=O)N(CCc3ccc(F)cc3)C2)s1` (stereo unspecified) belongs “inactive”; to `C=CC[n+]1c(-c2ccc(C)cc2)csc1NNC(=O)Nc1ccccc1`, 7.38 µM (active); to `O=C(N/C(=C\c1ccc(O)cc1)C(=O)N1CCCCC1)c1ccccc1`, “inactive”.
For the molecule `O=C(COC(=O)c1ncc(Cl)c(Cl)c1Cl)NC1CCS(=O)(=O)C1` (stereo unspecified), the Potency entry is “inactive”.
The value for `O=C(c1ccc(Cn2cc([N+](=O)[O-])cn2)o1)N1CCCC1` was “inactive”; that for `O=S(=O)(NCc1ccccc1Br)c1ccccc1Br` was “inactive”.
The value for `Cc1ccc(Cl)cc1NC(=S)N(CCN(C)C)Cc1cccs1` was “inactive”; that for `Cc1ccc(C(=O)NCC(=O)O)cc1S(=O)(=O)N1CCCCC1` was “inactive”.
The value for `COC(=O)c1ccccc1NC(=O)CSc1ccccn1` was 2.94 µM (active); that for `Cc1cc(C)c2[nH]c(=O)c(C(c3nnnn3Cc3ccc4c(c3)OCO4)N3CCCC3)cc2c1` (stereo unspecified) was “inactive”.
For `CCOCCCNC(=O)C(NC(=O)CNC(=O)c1ccccc1)c1ccc(OC)cc1` (stereo unspecified), the Potency result is “inactive”.
To `Cc1cccc(Nc2nc3c(S(=O)(=O)c4ccccc4)nnn3c3ccccc23)c1C` belongs 0.465 µM (active); to `CCOc1ccc(NC(=O)N(CC(C)C)CC(C)C)cc1`, “inactive”; to `Cc1ccc(OCC(=O)c2cc(C)n(Cc3ccco3)c2C)c([N+](=O)[O-])n1`, “inactive”.
On to `CCOc1ccc(/C=N\NC(=O)c2c(C)nc3cc(C)ccn23)cc1`, for which the Potency result was “inactive”.
The value for `COCCOC(=O)C1=C(C)N=c2s/c(=C\c3cccs3)c(=O)n2C1c1cccs1` (stereo unspecified) was 8.28 µM (active); that for `Cc1ccc(NC(=O)CCN2C(=O)c3ccccc3C2=O)cc1C` was “inactive”.
To `O=C(COC(=O)c1ccc([N+](=O)[O-])cc1Cl)NC(=O)c1ccccc1` belongs “inactive”; to `CC(=O)Nc1ccc(-c2nc3ccccc3o2)cc1`, “inactive”; to `Cc1nc([N+](=O)[O-])c(NCCCO)n1Cc1ccccc1`, “inactive”.
As to `O=c1[nH]c(=O)n(-c2ccc(F)cc2)c(O)c1C=NCCN1CCCCC1`, the Potency entry is “inactive”.
For `CC(NC(=O)CN(C)S(=O)(=O)c1ccc(F)cc1)C1CC2CCC1C2` (stereo unspecified), the Potency entry was “inactive”.
The value for `Cc1cc2cc(CNC(=O)c3cccs3)ccc2[nH]1` was “inactive”; that for `O=C(Nc1ccccc1C(=O)N1CCCCC1)c1ccco1` was “inactive”; that for `CCn1c(=O)c([N+](=O)[O-])c(NCc2ccc3c(c2)OCO3)c2ccccc21` was “inactive”.
In the case of `Cc1ccc(C(=O)NNc2ncnc3ccccc23)cc1`, the Potency result is “inactive”.
As to `Cc1ccc(NC(=O)CN(C)C(=O)COC(=O)C(C)(C)Oc2ccc(Cl)cc2)cc1`, the Potency result is “inactive”.
The value for `CC(OC(=O)CNC(=O)c1ccc(Cl)c([N+](=O)[O-])c1)C(=O)NCc1ccco1` (stereo unspecified) was “inactive”; that for `COc1ccc(-c2nnn(CC(=O)N(CCO)C(C(=O)NC3CCCC3)c3ccc(F)cc3)n2)cc1` (stereo unspecified) was “inactive”; that for `Cc1occc(=O)c1OCc1ccc(F)cc1` was “inactive”.
The value for `Cc1nc2ccccc2c(=O)n1Cc1ccc([N+](=O)[O-])cc1` was “inactive”; that for `Nn1c(SCC(=O)Nc2nccs2)nnc1-c1ccco1` was “inactive”.
To `NCC(O)c1ccc(O)cc1` (stereo unspecified) belongs “inactive and 4.26 µM (active)”; to `O=C(CN1CCCCCC1)Nc1c(Cl)cc(Cl)cc1Cl`, “inactive”; to `O=C(O)C1CC=CCC1C(=O)Nc1ccccc1C(=O)N1CCN(c2ccccc2)CC1` (stereo unspecified), “inactive”.
Turning to `CCOC(=O)C(C)Sc1nc2ccccc2c(=O)n1CC1CCCCC1` (stereo unspecified), the Potency is 11.7 µM (active).
The value for `CN(Cc1ccccc1)S(=O)(=O)c1nnc(NC(=O)c2ccccc2F)s1` was “inactive”.
The value for `O=C(Cc1ccccc1Cl)N1CCN(c2ccccn2)CC1` was “inactive”; that for `O=C(/C=C/Nc1ccccc1OC(F)(F)F)C(F)(F)F` was “inactive”; that for `COc1cc(OC)nc(S(C)(=O)=O)n1` was 11.7 µM (active).
Consider `O=C(Cc1cccc2ccccc12)Nc1ccc2oc(-c3ccccc3)nc2c1`, for which the Potency result is “inactive”.
To `CN1CCc2cc3c(cc2[C@H]1[C@@H]1OC(=O)c2c1ccc1c2OCO1)OCO3` belongs “inactive”; to `COc1ccc2c(c1)N(C)/C(=C1/SC(=S)N(NC(C)=O)C1=O)S2`, “inactive”; to `O=C(NCc1cccc(C(F)(F)F)c1)c1cccc(S(=O)(=O)N2CCN(Cc3ccccc3)CC2)c1`, “inactive”.
For the molecule `O=C(O)CC1(CC(=O)Nc2cccc(C(F)(F)F)c2)CCCC1`, the Potency entry is “inactive”.
The value for `COc1ccc(-c2nnc(NC(=O)CS(=O)(=O)c3ccc(Cl)cc3)o2)c(OC)c1` was 8.28 µM (active); that for `O=C(NCCCn1ccnc1)c1cc2c(s1)CCCC2` was “inactive”; that for `COc1ccc(CCNC(=O)C2CCCN(S(=O)(=O)c3ccc(OC)cc3)C2)cc1` (stereo unspecified) was “inactive”.
On to `O=c1ccc2cc(S(=O)(=O)Nc3ccccc3F)ccc2o1`, for which the Potency entry was “inactive”.
In the case of `CC[C@]1(O)C[C@@H]2CN(CCc3c([nH]c4ccccc34)[C@@](C(=O)OC)(c3cc4c(cc3OC)N(C)[C@H]3[C@@](O)(C(=O)OC)[C@H](OC(C)=O)[C@]5(CC)C=CCN6CC[C@]43[C@@H]65)C2)C1`, the Potency is 0.147 µM (active).
The value for `COc1ccc(N(CC(=O)Nc2ccc(C)cc2C)S(=O)(=O)c2ccccc2[N+](=O)[O-])c(OC)c1` was “inactive”.
Turning to `O=C(Cc1cccs1)N/N=C/c1ccc(OCc2ccccc2)cc1`, the Potency is 11.7 µM (active).
The value for `O=C(Nc1ccccc1C(=O)Nc1ccncc1)c1ccc([N+](=O)[O-])cc1` was “inactive”; that for `CC1CN(C(=S)Nc2ccc(S(N)(=O)=O)cc2)CC(C)O1` (stereo unspecified) was “inactive”; that for `CCOCCCNC(=O)C1(O)c2cc(Br)ccc2NC(=O)N1c1ccc(C)c(C)c1` (stereo unspecified) was “inactive”.
